# Assay outcomes deposited in PubChem BioAssay by The Scripps Research Institute Molecular Screening Center.
# This is a sample that favours compounds with a hit; in the whole collection about 4.1% have one here.
# DAX1 inh-1 – inhibitors of DAX1 repression of SF-1 activated StAR promoter. HEK293T StAR-luciferase reporter, SF-1/DAX-1 repression relief. inhibition, % at 6.8 µM. actives 1.1% (n = 370,000). AID 652010;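 active = inhibition above the mean over all tested compounds plus 3 SD, cut at about 3.6% in these data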;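 also: 0% = DAX-1 cells with DMSO and 100% = cells lacking DAX-1 with DMSO; higher inhibition means more luminescence from relief of DAX-1 repression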
# ssDAF-12 act – S. stercoralis DAF-12 activation, primary screen; HEK293 ssDAF-12/GRIP1 lit1-tk-luc reporter, luminescence; % of 3 µM dafachronic acid response; activation, % at 6.8 µM; actives 1% (n = 370,000); AID 652126;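 active = activation above the mean over all tested compounds plus 3 SD, cut at about 0.9% in these data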;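 also: 0% = DMSO-only wells and 100% = 3 µM delta7-dafachronic acid wells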
# DAX1 inh-2 – inhibits human nuclear receptor DAX1; inhibition, % at 6.75 µM; HEK293 Gal4-DAX1 luciferase reporter, luminescence; actives 0.99% (n = 340,000); P51843; AID 504766;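 active = inhibition above the mean over all tested compounds plus 3 SD, cut at about 4.2% in these data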;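 also: 0% = DAX1-transfected cells with DMSO and 100% = empty-vector control cells with DMSO; inhibition shows as a rise in luminescence from relieved DAX1 repression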
# Target sequence (P51843 207-470 limits assumed): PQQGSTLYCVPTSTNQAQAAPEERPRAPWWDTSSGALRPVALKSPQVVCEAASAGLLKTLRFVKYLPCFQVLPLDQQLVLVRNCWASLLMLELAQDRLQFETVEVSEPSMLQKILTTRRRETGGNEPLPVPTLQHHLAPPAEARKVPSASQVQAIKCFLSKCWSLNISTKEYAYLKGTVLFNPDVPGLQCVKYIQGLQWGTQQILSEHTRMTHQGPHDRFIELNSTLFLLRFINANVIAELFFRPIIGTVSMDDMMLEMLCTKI
# hcDAF12 agonist – activators of H. contortus DAF-12 nuclear receptor. HEK293 hcDAF-12 lit1-tk-luc reporter, luminescence; 0% DMSO, 100% Δ7-dafachronic acid. activation, % at 6.8 µM. actives 1.4% (n = 370,000). AID 652067;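 active = activation above the mean of all tested compounds plus 3 SD, cut at about 5.5% in these data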;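 also: 100% = response to 3 µM Δ7-dafachronic acid high control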
# hgDAF12 agonist – hgDAF-12 agonism, primary luciferase screen. HEK293 GAL4-hgDAF12 UAS-luciferase reporter, agonist luminescence; normalized to butyrate control. actives 1.8% (n = 370,000). activation, % at 6.8 µM;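 active = activation above a cutoff set at the mean of all screened compounds plus 3 SD, cut at about 10% in these data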;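 also: 0% = DMSO wells and 100% = sodium butyrate wells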
# LXR ag – counter-screen for hcDAF-12 agonists: agonists of human LXR-beta; AID 743027; shares compounds with hcDAF12 agonist; HEK293 Gal4-LXR tk-luc reporter, luminescence, 24 h; normalized: DMSO 0%, positive control 100%; 3,400 tested, under 10 active; activation, % at 6.8 µM;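 active = mean percent activation of the reporter above a cutoff set as the average over tested compounds plus their standard deviation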
# hcDAF12 conf – hcDAF-12 agonism, confirmation assay. shares compounds with hcDAF12 agonist. HEK293 hcDAF-12 lit1-tk-luc reporter, luminescence; % of Δ7-dafachronic acid response. activation, % at 6.8 µM. actives 61% (n = 3,400). AID 743032;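 active = mean activation across triplicate tests above the threshold derived from the earlier primary screen, cut at about 5.5% in these data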;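 also: 0% = DMSO only wells and 100% = 3 µM Δ7-dafachronic acid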
# The depositor's hits bear a star; · = no result shown.
SMILES,DAX1 inh-1,ssDAF-12 act,DAX1 inh-2,hcDAF12 agonist,hgDAF12 agonist,LXR ag,hcDAF12 conf
O=C(O)CNC(=O)c1ccccc1NC(=O)c1ccco1,0,-1,0,2,0,·,·
Cc1ccc(NC(=O)c2cc(=O)c3ccccc3o2)cc1S(=O)(=O)N1CCCCC1,-1,-2,-1,-1,-2,·,·
CCc1nc2oc3ccccc3c(=O)c2c(=O)n1-c1ccccc1,2,1.2*,3,8.8*,13*,1,8.7*
COc1ccc(C(=O)Nc2ccc([N+](=O)[O-])cn2)cc1OC,1,-1,-1,-1,0,·,·
COc1ccc(OCc2cc(C(=O)NC(C)Cc3ccccn3)no2)c(Cl)c1 (centres undefined),-2,0,0,0,4,·,·
OCC1CCCN(C(=S)Nc2ccc(OC(F)F)cc2)C1 (centres undefined),1,-1,1,11*,4,0,0
c1ccc2c(Cn3ccnc3)c[nH]c2c1,0,0,0,8.0*,3,0,2
c1ccc(-c2ccc(-c3ccccn3)s2)nc1,2,3.8*,4.7*,15*,13*,1,13*
Cc1cc(/C=C2/C(=O)NN(c3ccccc3)C2=O)c(C)n1-c1ccc(O)cc1,-1,-2,-2,-4,-8,·,·
O=[N+]([O-])c1ccc2cn[nH]c2c1,-1,0,0,8.3*,2,0,5
Cc1ccc(NC(=O)c2ccc(NCCN)c([N+](=O)[O-])c2)cc1,1,0,-1,7.1*,2,0,3
Cc1ccc2oc(/N=C(\N)NC(=O)C3CC3)nc2c1,0,0,-6,6.6*,10,2,7.0*
C/C(=N\Nc1nc2ccccc2s1)c1cccs1,3,1.4*,1,18*,12*,2,23*
CC(C)CCNC(=O)C(=O)NCCC1=CCCCC1,0,0,-1,6.7*,4,0,2
CC(=O)c1ccc(OC(C)c2nc3ccccc3s2)cc1 (centres undefined),0,1.0*,2,7.7*,5,0,9.6*
O=C(CSc1nc2ccccc2nc1N1CCCCC1)N1CCN(S(=O)(=O)c2cc(Cl)ccc2Cl)CC1,-1,-2,·,-1,7,·,·
O=[N+]([O-])c1cccc2ccc(/C=C/c3ccc(C(F)(F)F)cc3)nc12,0,0,0,7.6*,2,0,2
Nc1nc(Nc2ccc(Cl)cc2)nc(NCCO)c1[N+](=O)[O-],-1,-1,·,1,-1,·,·
Fc1cccc(-c2nnn3c2nc(Cl)c2ccccc23)c1,1,1,4,8.3*,12*,0,6.4*
CC1=CCC2C(=O)N(CCc3c[nH]c4ccccc34)C(=O)C2C1 (centres undefined),0,1,0,4,3,·,·
Cc1ccc(NC(=O)C2COc3ccccc3O2)nc1 (centres undefined),3,1,2,9.5*,12*,1,9.4*
COc1ccc([N+](=O)[O-])cc1C1NN=C(c2ccccc2O)S1 (centres undefined),0,1,0,6.9*,6,0,4
O=C(O)C(=O)/C(=C\c1cccc2ccccc12)c1ccc2ccccc2n1,1,0,1,2,1,·,·
Cc1ccc(NC(=O)Cn2nnc3ccccc32)cc1,2,0,·,5,9,·,·
O=C(N[C@@H](Cc1cccnc1)C(=O)N1CCC[C@H]1C(=O)NCCc1ccccc1Cl)c1ccc(Cl)cc1Cl,3,-1,·,0,2,·,·
CCCn1c(=O)c2ccccc2n2c(SCc3nc4ccccc4s3)nnc12,3.7*,1.1*,1,9.5*,8,1,7.3*
Cc1cccc(Nc2nc(-c3cccs3)cs2)n1,3,4.0*,4.7*,20*,17*,2,17*
O=C(/C=C/c1ccc(-c2ccccc2[N+](=O)[O-])o1)c1ccco1,0,0,1,7.9*,4,0,2
